Shiga inhibitor: Shiga toxin inhibition; Vero cells, Shiga toxin protein synthesis inhibition reporter; inhibition, % at 38.7 µM; hit rate 9.2% among 290,000; in the data active means inhibition mostly above about 28%, no sharp cut-off; inactive means mostly below about 43%
Marburg entry inh: inhibitors of Marburg virus binding or cell entry | Marburg virus pseudotyped entry inhibition, cell reporter | Potency, µM (highest dose often 37.8 µM), actives largely listed as inhibitors | hit rate 1.8% among 300,000 | AID 540276; calls by dose curve; tested in HEK293 cells
CHX counter: counter-screen for Shiga toxin inhibitors: cycloheximide protein synthesis inhibition; cell reporter, cycloheximide protein synthesis inhibition counterscreen; AID 2314; max response, %; hit rate 12% among 300,000; in the data active means max response mostly above about 13%, no sharp cut-off; inactive means mostly below about 14%; further: read at 38.3 µM for the half of the compounds with a filed dose
Lassa entry inh: Lassa virus entry inhibition. Potency, µM (top dose mostly 37.9 µM), actives largely listed as inhibitors. Lassa virus pseudotype entry inhibition, cell reporter. hit rate 1.2% among 300,000; calls by dose curve; tested in HEK293 cells; further: nearly all actives have a fitted effect of over 50% in size
Of the large screens only hits and unclear results are named; the others gave an inactive call; ! = not active in a repeat. Most compounds without a hit are left out; they make up all but 12% or so of the library.

N#Cc1cccnc1N1CCN(C(=O)c2cccs2)CC1	none
O=C(c1cccs1)N1CCC(c2ccccc2)C1 (stereo not given)	Shiga inhibitor 97, Marburg entry inh inconclusive, CHX counter 41, Lassa entry inh inconclusive
COc1ccc(S(=O)(=O)N2CCCc3ccccc32)cc1[N+](=O)[O-]	none (no result: Marburg entry inh, Lassa entry inh)
CCn1c2ccccc2c2cc(C3C(C#N)=C(N)Oc4n[nH]c(COC)c43)ccc21 (stereo not given)	Marburg entry inh 5.2µM, Lassa entry inh inconclusive
COc1ccc(C2C(C(=O)c3ccco3)=C(O)C(=O)N2c2nnc(C)s2)cc1 (stereo not given)	Shiga inhibitor 76, CHX counter 55
COc1ccc(/C=N/Nc2nc3ccccc3[nH]2)c(OC)c1OC	Shiga inhibitor 141, Marburg entry inh inconclusive, CHX counter 41, Lassa entry inh inconclusive
CC(C)N(Cc1nccn1C)C(=O)c1ccc2oc(CCCc3ccccc3)nc2c1	Marburg entry inh inconclusive
CC12C=C(/C=C/c3ccc(C(F)(F)F)cc3)C(C)(C1)C(c1ccc(C(F)(F)F)cc1)CC2=O (stereo not given)	none (no result: Shiga inhibitor, CHX counter, Lassa entry inh)
CCC(=NCc1ccc2c(c1)OCO2)c1c(O)n(C2CCCCC2)c(=O)[nH]c1=O	Marburg entry inh inconclusive, Lassa entry inh 13µM
CNC(=O)CN(c1ccc(Oc2ccccc2)cc1)S(=O)(=O)c1ccc(C)cc1	Lassa entry inh 7.1µM
O=C1c2cccc3c([N+](=O)[O-])ccc(c23)C(=O)N1c1ccc(Cl)cn1	Marburg entry inh inconclusive, Lassa entry inh inconclusive
CC(C)N=C1NN=C(c2ccc(F)cc2)CS1	Shiga inhibitor 80, Marburg entry inh inconclusive, CHX counter 18, Lassa entry inh inconclusive
CS(=O)(=O)c1ccc2nc(NC(=O)C3COc4ccccc4O3)sc2c1 (stereo not given)	Marburg entry inh inconclusive, CHX counter 24.8, Lassa entry inh inconclusive
COC(=O)c1oc2ccc(Cl)cc2c1N	Shiga inhibitor 99, CHX counter 22
COC(=O)c1ccc(OCC2c3cc(OC)c(OC)cc3CCN2C(=O)COc2ccc(Cl)cc2)cc1 (stereo not given)	none (no result: Shiga inhibitor, Marburg entry inh, CHX counter)
Cc1ccc(C(=O)C(C)OC(=O)Cc2n[nH]c(=O)c3ccccc23)cc1 (stereo not given)	Marburg entry inh inconclusive (no result: Shiga inhibitor, CHX counter)
CSc1ccccc1C(=O)NCCOc1ccccc1C	none
O=C1CC(c2cccc(Cl)c2)CC(O)=C1C=Nc1cccc(Cl)c1 (stereo not given)	none
CCn1c(NC(=O)c2ccccc2)nc2ccccc21	Shiga inhibitor 86.4, Marburg entry inh inconclusive, CHX counter 30.6
N#CCCN(Cc1cccnc1)C(=S)NC(=O)c1ccccc1	Marburg entry inh inconclusive (no result: Shiga inhibitor, CHX counter)
NC1=C(Cl)C(=O)c2ccccc2C1=O	Marburg entry inh inconclusive (no result: Shiga inhibitor, CHX counter)
O=C(Nc1ccc2oc(-c3ccccc3)nc2c1)c1cccs1	Shiga inhibitor 66.7, CHX counter 55.1
NC(=NCc1ccccc1)NC(=O)c1nc(Cl)c(N)nc1N	Marburg entry inh 10µM!
Nc1nc(CSC(=S)N2CCOCC2)nc(Nc2ccccc2)n1	Shiga inhibitor 94.5, Marburg entry inh inconclusive, CHX counter 54.1, Lassa entry inh inconclusive
N#Cc1ccc2c(c1)C[C@]1(c3ccsc3)Oc3c(c(=O)oc4ccc(F)cc34)[C@@H]2O1	Lassa entry inh inconclusive (no result: Shiga inhibitor, CHX counter)
O=C(CCNS(=O)(=O)c1cccs1)N1CCCCCC1	Shiga inhibitor 102.4, CHX counter 33.3
CC12C=CC(=O)C=C1CCC1C3CCC(O)(C(=O)CO)C3(C)CC(O)C12F (stereo not given)	none (no result: Shiga inhibitor, CHX counter)
O=C(CCCN1C(=O)S/C(=C\c2ccccc2)C1=O)NNC(=O)c1ccccc1O	Marburg entry inh 1.78µM, Lassa entry inh inconclusive
Cn1c(=O)c2cc(C(=O)Nc3cccc(C#N)c3)sc2c2ccccc21	none (no result: Shiga inhibitor, CHX counter)
COc1ccc(NC(=S)N2CCC(c3ccccc3)C2)cc1 (stereo not given)	Shiga inhibitor 84, CHX counter 40 (no result: Marburg entry inh, Lassa entry inh)
O=C(O)c1cccc(N/N=C/c2cc(Br)cc(Br)c2O)c1	Shiga inhibitor 126, CHX counter 51
CC(C)C(=O)N1CCc2cc(-c3csc(N)n3)ccc21	Marburg entry inh inconclusive, CHX counter 22, Lassa entry inh inconclusive
Brc1ccc(CNc2ccc3ncccc3c2)cc1	Shiga inhibitor 41.5, CHX counter 29.8 (no result: Marburg entry inh, Lassa entry inh)
Brc1ccccc1Cn1c(-c2cscn2)nc2ccccc21	none
COc1cc(NC(=S)NC(=O)c2cc(C)cc(C)c2)ccc1NC(=O)c1cccs1	Marburg entry inh inconclusive
Cc1cc(Nc2ccc(F)cc2)n2c(nc3ccccc32)c1C#N	none (no result: Shiga inhibitor, CHX counter)
Nc1nnnn1/N=C/c1ccc(Br)cc1	none
COc1ccc(/C=C/C(=O)NCC(=O)N=Nc2c(O)[nH]c3ccc([N+](=O)[O-])cc23)cc1	Marburg entry inh inconclusive
C=CCn1c(SCc2nc3ccccc3[nH]2)nnc1-c1cccc(OC)c1	none
Cc1nn(C)c(Oc2ccc(Cl)cc2)c1C(=O)Nc1ccc(F)cc1F	none
COc1ccc(CCN(C)C(=S)Nc2ccc(SC(F)F)cc2)cc1OC	Lassa entry inh inconclusive
COc1cc(C)c(Cl)cc1S(=O)(=O)NCc1ccccn1	none
COc1ccc(-c2cc(C(=O)Nc3cc(C)on3)no2)cc1	none
O=C(Nc1ccc(F)cc1)Nc1ccc(N2CCCC2)c(S(=O)(=O)Nc2ccccc2Cl)c1	Marburg entry inh 7.9µM, Lassa entry inh 7.3µM
c1ccc(Nc2nnc(-c3cccc4ccccc34)o2)cc1	Shiga inhibitor 54.1, Marburg entry inh inconclusive, CHX counter 35.6
C=CCOC(=O)C1=C(C)NC(=O)NC1c1ccc2c(c1)OCO2 (stereo not given)	none (no result: Marburg entry inh, Lassa entry inh)
CC(C)[C@H](NC(=O)c1nn(Cc2ccccc2)c(=O)c2ccccc12)C(=O)O	Marburg entry inh inconclusive
CCc1c(C(=O)NNC(=S)NCCc2ccccc2)csc1C	CHX counter 11.8, Lassa entry inh inconclusive
CN(C)CCNC(=O)c1csc(Nc2cccc3ccccc23)n1	Marburg entry inh 10µM, Lassa entry inh inconclusive (no result: Shiga inhibitor)
COc1cc(NC(=O)c2cc(-c3ccc(C)cc3)on2)cc(OC)c1OC	CHX counter 11.5 (no result: Shiga inhibitor, Marburg entry inh, Lassa entry inh)
O=C(NCCc1ccccc1)c1ccc2c(c1)OCCO2	Marburg entry inh 0.45µM, Lassa entry inh 0.35µM
S=C(NCCc1ccccn1)NC1CC2CCC1C2 (stereo not given)	CHX counter 27
CCOc1ccc(NC(=O)CN(c2ccc(C)cc2)S(=O)(=O)c2cccs2)cc1	none (no result: Shiga inhibitor, CHX counter)
COc1ccc(SCC(CC(C)C)N2CCN(C)CCC2=O)cc1 (stereo not given)	Shiga inhibitor 52.7, CHX counter 25.3 (no result: Marburg entry inh, Lassa entry inh)
Cc1ccc(-c2noc(CCC(=O)NCc3ccco3)n2)cc1	none
O=C(N/N=C/c1ccncc1)c1cnccn1	none
Cn1c(C(=O)NCC2CCCO2)cc2c(=O)n(C)c3ccccc3c21 (stereo not given)	none (no result: Lassa entry inh)
COc1ccccc1C(=O)Nc1nc(-c2ccc3c(c2)OCCO3)cs1	Shiga inhibitor 57, CHX counter 28 (no result: Marburg entry inh, Lassa entry inh)
CC(CCC(=O)OC[C@H]1O[C@H](C#Cc2ccccc2)C=C[C@H]1Oc1ccc(C)cc1)=NO[C@H](C)c1cn([C@H](CO)Cc2ccccc2)nn1	Marburg entry inh inconclusive (no result: Shiga inhibitor, CHX counter)
COc1cc(NC(=O)c2noc3c2CCC3)c(OC)cc1Cl	none
COc1cccc(CCNCc2cccc(C(F)(F)F)c2)c1	Marburg entry inh inconclusive
CCOCC(=O)Nc1nc2ccc(S(C)(=O)=O)cc2s1	Shiga inhibitor 54, CHX counter 33
CCCc1cc(C(=O)N2CCC(n3nccc3NC(=O)c3ccc(OC)cc3)CC2)no1	Shiga inhibitor 22, CHX counter 21 (no result: Marburg entry inh, Lassa entry inh)
CCN1C/C(=C/c2ccc(N3CCOCC3)cc2)C(=O)/C(=C/c2ccc(N3CCOCC3)cc2)C1	Shiga inhibitor 35.6, Marburg entry inh inconclusive, CHX counter 25.6, Lassa entry inh inconclusive

Bioassay records as filed in PubChem BioAssay.
